The panel holds about 83,000 compounds, 20% with a hit somewhere; the sample as a whole holds those more often.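 Plates (96-well) were seeded with cells, treated with compound at one concentration, and incubated for 48 hours before percent growth was determined.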 A number with no mark means an inactive call. Calls of active or inactive are those of the source. Rule for the calls: active = growth percent below 10; inactive = the rest.
tested on: HL-60(TB) leukemia; assay: NCI-60 one-dose screen, 48 h (100 = growth as untreated, 0 = no growth, -100 = all killed); conditions: 10 µM unless noted

Row | SMILES | growth
1 | CC(=O)c1cc(Br)ccc1O | 101%
2 | CCCCC[n+]1ccc(SCC(=O)N(C)c2ccc(Oc3ccccc3)cc2)c2ccccc21 | 3.74% (active)
3 | O=C(COc1ccc(/C=C2\CSc3ccccc3C2=O)cc1)Nc1nccs1 | -22.4% (active)
4 | Oc1ccc(O)cc1 | 48.4%
5 | COc1cccc(C(=O)NNc2nc(Cl)nc(Cl)n2)c1 | 96.2%
6 | C/C(=C(/c1ccc(Cl)cc1)c1ccc(OCCN2CCCCC2)cc1)c1ccccc1 | 61.8%
7 | COc1ccc(N2CCN(c3nc(-c4ccccc4)c(C#N)c(=O)[nH]3)CC2)cc1 | 55.2%
8 | Cn1cc(C(=O)c2nc(-c3cn(C)c4ccc(F)cc34)no2)c2cc(F)ccc21 | 93.3%
9 | COc1cc2c(cc1OCCCN1CCN(CCCOc3cc4c(cc3OC)C(=O)N3CC(F)(F)C[C@H]3C=N4)CC1)N=C[C@@H]1CC(F)(F)CN1C2=O | 15.7%
10 | CC1=CC(=NC(=O)CBr)C=C/C1=N\S(=O)(=O)c1ccccc1 | 67.2%
11 | C#CCO[C@H]1CC[C@H](OCC#C)[C@@H]2[C@H]1[C@H]1C[C@@H]3[C@@]4(C)CCC[C@@](C)(C(=O)OC)[C@@H]4CC[C@@]23C=C1C(C)C | 78.1%
12 | CC(C)CCSC1=CC(=O)c2ccccc2C1=O | 13.3%
13 | Cc1ccc(-n2nc(C(C)(C)C)cc2NC(=O)NCc2cc(F)ccc2Oc2ccc3c(cnn3CCO)c2)cc1 | -1.84% (active)
14 | O=S(=O)(c1ccccc1)N1CCCN(c2nc(-c3ccccc3)nc3nc(-c4ccccc4)oc23)CC1 | 102%
